Assay results reported in PubChem BioAssay (NCI).
This is part of a sample that, as a whole, favours compounds with a hit. Of some 79,000 tested, about 15% had one in any assay. Activity calls are given as the source filed them. Rule as the data show it: active = growth inhibition above about 70%; inactive = the rest.

How the values were obtained:
[1] = NCI Yeast Anticancer Drug Screen. Data for the rad50 strain (AID 155);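 also: 0% = growth of vehicle-only cultures of the same strain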; details: S. cerevisiae rad50 strain growth inhibition; at 50.0 µM; stronger effect = higher value
Method in brief: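 Vehicle-treated cultures provide the reference for the growth inhibition reported for compound-exposed, repair-deficient yeast.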

[2] = NCI Yeast Anticancer Drug Screen. Data for the mec2-1 strain (AID 157); details: S. cerevisiae mec2-1 strain, at 50.0 µM, stronger effect = higher value
Method in brief: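 Each compound was tested on mec2-1 yeast, a strain altered in DNA damage repair or cell cycle control. Growth inhibition is reported relative to vehicle.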

[3] = NCI Yeast Anticancer Drug Screen. Data for the sgs1 mgt1 strain (AID 161);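 also: 0% = growth of cultures given vehicle only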; details: S. cerevisiae sgs1 mgt1 strain, at 50.0 µM, stronger effect = higher value
Method in brief: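 Inhibition of yeast growth, normalised to vehicle-treated controls, is reported for a strain bearing genetic alterations in DNA damage repair.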

[4] = NCI Yeast Anticancer Drug Screen. Data for the cln2 rad14 strain (AID 165);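 also: 0% = growth equal to vehicle treated cultures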; details: S. cerevisiae cln2 rad14 strain, at 50.0 µM, stronger effect = higher value
Method in brief: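 Test compounds were added to cln2 rad14 yeast cultures; inhibition of growth was then determined by comparison with vehicle treatment.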

[5] = NCI Yeast Anticancer Drug Screen. Data for the bub3 strain (AID 167); details: S. cerevisiae bub3 mutant strain, at 50.0 µM, stronger effect = higher value
Method in brief: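 Mutant yeast screening strain plus compound; vehicle-treated cultures serve as the 0% inhibition reference.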

[6] = NCI Yeast Anticancer Drug Screen. Data for the mlh1 rad18 strain (AID 175); details: S. cerevisiae mlh1 rad18 strain growth inhibition; at 50.0 µM; stronger effect = higher value
Method in brief: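 Inhibition values reflect reduced growth of mutant yeast versus vehicle-treated controls following compound exposure; the mutations affect DNA damage repair.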

Measured: growth inhibition

Cc1ccc(N2[C@H]3CCCN3c3ccc(C)cc3[C@@H]2C(F)(F)F)cc1
inactive: [1] 16.3% | [2] 0.8% | [3] 29.5% | [4] -2.25% | [5] -15.5% | [6] 2%

CC(=O)NC(Cc1cccc2ccccc12)C(=O)O (stereo not drawn)
inactive: [1] 0.55% | [2] -6.15% | [3] -0.05% | [4] -2% | [5] 2.6% | [6] -6.45%

CCOC(C)OCCCI (stereo not drawn)
inactive: [1] -25.8% | [2] -21.3% | [3] 3.5% | [4] -9.7% | [5] -13.3% | [6] 13.2%

CCN(CC)CCOC(=O)c1c(C)c(C)cc(C)c1C
inactive: [1] -17.4% | [2] -5.45% | [3] -6.45% | [4] -29.5% | [5] -8.3% | [6] -7.7%

CCN(CC)CCN1C(=O)c2cccc3cc(N)cc(c23)C1=O
inactive: [1] -1.9% | [2] -27.3% | [3] -7.4% | [4] -3.75% | [5] -9.6% | [6] 2.2%

COc1ccc2c(c1)N=C(NNC1=Nc3cc(OC)ccc3SC1)CS2
inactive: [1] -9.1% | [2] 3.15% | [3] 14.4% | [4] -14.9% | [5] -4.7% | [6] 3.9%

N#Cc1ccccc1NC(=O)C(=O)C1NC(=S)NC1=O (stereo not drawn)
inactive: [1] 15.4% | [2] -1.75% | [3] 26% | [4] 13.6% | [5] -3.2% | [6] 18.1%

COc1c(CO)cc(C)cc1CO
inactive: [1] 4.15% | [2] -0.5% | [3] -6.95% | [4] 3.05% | [5] -0.7% | [6] 0.5%

COC1C2C[C@@H](O)CCC2C(C(=O)OCCl)C[C@H]1O (stereo partly drawn)
inactive: [1] -12.4% | [2] -6.9% | [3] -11% | [4] -27.2% | [5] -10.6% | [6] -30.2%

Cc1c(-c2ccccc2)nc(N(C)C)oc1=O
inactive: [1] 19% | [2] -5.05% | [3] -6.8% | [4] -9% | [5] -16.2% | [6] -7.8%

Cc1[nH]n(C(=O)c2ccc(Cl)cc2)c(=O)c1/C=C1\C(O)=CC(=O)c2ccccc21
inactive: [1] 31.6% | [2] -6.85% | [3] 18.7% | [4] -19.6% | [5] 30.7% | [6] 16.9%

O=C1c2c(ccc3c2CCCC3)CC12Cc1ccc3c(c1C2=O)CCCC3
inactive: [1] 20.1% | [2] 13.8% | [3] -0.85% | [4] 23.9% | [5] 7% | [6] 12.1%

CC(=O)c1cc([N+](=O)[O-])c(O)cc1O
inactive: [1] 36.1% | [2] 2.25% | [3] 18.1% | [4] -16.8% | [5] 25.9% | [6] 41%

CCc1cccc(C)c1NC(=O)C(=O)CC(=O)CCCO
inactive: [1] -37.6% | [2] 21.7% | [3] 27.6% | [4] -27.9% | [5] 0.05% | [6] 25.4%

Cc1nn2c(c1C#N)NNc1c-2sc(=N)nnc1=O
inactive: [1] -1.6% | [2] 0.5% | [3] 13.5% | [4] -4.4% | [5] -9.4% | [6] 15.6%

CC(CCC(=O)O)[C@H]1CCC2[C@@H]3CC[C@@H]4CC(O)CC[C@]4(C)C3CC[C@@]21C (stereo partly drawn)
inactive: [1] -31.1% | [2] -18.1% | [3] -13.8% | [4] -0.1% | [5] -16.1% | [6] -26.7%

CS(=O)(=O)OC1COCOC1C1OCOCC1OS(C)(=O)=O (stereo not drawn)
inactive: [1] 7.8% | [2] 1.35% | [3] 10.5% | [4] -10.4% | [5] -6% | [6] -0.55%

CCOP(=O)(OCC)C(C(=O)OC)C(=O)C(=O)Nc1cccc([N+](=O)[O-])c1 (stereo not drawn)
inactive: [1] 7.8% | [2] -5.85% | [3] 23.2% | [4] -58.6% | [5] 0.35% | [6] 1.45%

ClC1CC2CC1C1CCCC21 (stereo not drawn)
inactive: [1] -2.4% | [2] -3.75% | [3] -16.1% | [4] 7.2% | [5] 4.8% | [6] -7.4%

O=C(O)C1CCN(Cc2oc(CO)cc(=O)c2O)C1 (stereo not drawn)
inactive: [1] -31.6% | [2] -19.7% | [3] -19.2% | [4] -1.4% | [5] -24.4% | [6] -2.75%

Nc1nc2c(C(=O)c3ccco3)nnn2c2cccc(Cl)c12
inactive: [1] 10.7% | [2] -2.7% | [3] 11.6% | [4] 11.2% | [5] 8.95% | [6] 5.85%

NS(=O)(=O)c1cccc(C(F)(F)F)c1
inactive: [1] -7.95% | [2] -37.9% | [3] -13.6% | [4] -21.7% | [5] -16.4% | [6] -7.2%

Cc1cc(C)c(-c2cc(C(O)C3OC4OC(C)(C)OC4C3O)on2)c(C)c1 (stereo not drawn)
inactive: [1] 15.3% | [2] -0.9% | [3] -1.3% | [4] 9.25% | [5] 0.8% | [6] 0.3%

CCCCCCNC(=O)c1ccc(C(=O)NCCCCCC)cc1
inactive: [1] 3.4% | [2] -13.3% | [3] -27% | [4] -19.5% | [5] 6% | [6] -31.9%

Cc1nn2c(C(=O)O)nnc2s1
inactive: [1] -0.3% | [2] 5.25% | [3] 7.7% | [4] -21.8% | [5] -16.6% | [6] -13.8%

CC(C)N(C(=O)c1ccc([Si](C)(C)C)c(C(=O)N(C(C)C)C(C)C)n1)C(C)C
inactive: [1] 30.6% | [2] 19.8% | [3] 20.9% | [4] 9.4% | [5] 0.1% | [6] 28.5%

O=C(c1ccccc1)c1ccccc1
inactive: [1] 23.9% | [2] 2.35% | [3] -13.2% | [4] -16.8% | [5] 14.3% | [6] 14.1%

CCOc1ccc2c(N=[N+]=[N-])cc(C)nc2c1
inactive: [1] -46.1% | [2] -11.2% | [3] -18.2% | [4] -67.8% | [5] 5.3% | [6] 5.45%

CC(=O)c1cc2c(cc1C)C(C)(C)CCC2C (stereo not drawn)
inactive: [1] -0.75% | [2] -24.8% | [3] -7.3% | [4] -5% | [5] 7.35% | [6] 2.3%

CN(C)CCSc1n[nH]c(=O)[nH]c1=O
inactive: [1] 2.4% | [2] -6.35% | [3] -7.35% | [4] -23.4% | [5] -16.1% | [6] -3.45%

N#Cc1ccc(CSC2=C(c3ccc(Cl)cc3)S/C(=C3\SC(SCc4ccc(C#N)cc4)=C(c4ccc(Cl)cc4)S3)S2)cc1
inactive: [1] -16.8% | [2] -15.3% | [3] -19.9% | [4] 7.7% | [5] -8.4% | [6] -25.9%

CC(=O)Nc1cccc(F)c1
inactive: [1] -35.1% | [2] 1.1% | [3] -25.4% | [4] -22.2% | [5] -13.8% | [6] -38.1%

CC1=CC(=O)C(c2ccccc2)CC1 (stereo not drawn)
inactive: [1] -0.2% | [2] -5.65% | [3] 14.8% | [4] -32.7% | [5] -0.75% | [6] -5.3%

O=[N+]([O-])c1cc([N+](=O)[O-])c2ccccc2c1NS(=O)(=O)c1ccc(Br)cc1
inactive: [1] 7.35% | [2] 18.9% | [3] 36.4% | [4] 0.7% | [5] 36%
active: [6] 70.5%

Cc1cc(Br)cc(C)c1NC(=O)C(=O)Nn1c(=S)[nH]c2ccccc2c1=O
inactive: [1] -8.55% | [2] -16.1% | [3] -6.15% | [4] 12.8% | [5] -8.2% | [6] 1.3%

COC(=O)c1c(C(=O)Nc2ccc(Cl)cc2)c(C)n(NC(N)=O)c1C
inactive: [1] -6.45% | [2] 8.8% | [3] 6.9% | [4] -45.5% | [5] 1.15% | [6] 3.95%

Nc1nc(Cl)cc(NCC(O)CO)n1 (stereo not drawn)
inactive: [1] 7.55% | [2] 2.35% | [3] -1.45% | [4] 6.65% | [5] -0.25% | [6] -2.55%

CSc1nc2c(c(=O)[nH]1)CC(=O)N2
inactive: [1] 0.35% | [2] -5.75% | [3] -7.25% | [4] -33.6% | [5] -12.2% | [6] -3.1%
